Paper PMC6602471

Molecular target: RUNX1 (Homo sapiens, UniProt Q01196 1-453)
Experiment: custom PBM; custom protein-binding microarray; buffer, salt, pH and temperature not stated; high values mean tight binding
Conditions: dsDNA, one strand shown

Chain of RUNX1 (Q01196 whole entry): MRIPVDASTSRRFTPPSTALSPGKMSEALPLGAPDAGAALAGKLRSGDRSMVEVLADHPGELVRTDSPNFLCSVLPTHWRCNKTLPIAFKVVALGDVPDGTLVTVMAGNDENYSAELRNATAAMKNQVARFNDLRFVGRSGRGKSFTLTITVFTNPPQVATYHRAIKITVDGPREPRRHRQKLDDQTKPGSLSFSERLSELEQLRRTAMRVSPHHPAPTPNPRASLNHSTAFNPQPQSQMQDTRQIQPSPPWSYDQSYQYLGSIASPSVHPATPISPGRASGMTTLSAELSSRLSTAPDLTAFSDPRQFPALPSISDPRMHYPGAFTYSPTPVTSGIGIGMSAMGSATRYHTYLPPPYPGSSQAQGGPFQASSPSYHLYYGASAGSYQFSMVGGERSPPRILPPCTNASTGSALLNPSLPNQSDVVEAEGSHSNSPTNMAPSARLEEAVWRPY

| Sequence | binding signal |
| --- | --- |
| GCATACGGCTGACGTCAGTCACATACGCACACATACACATACACACATACACATACGCAC | 10.9 log fluorescence intensity |
| GCGCACATTTTCCGTAAATCATACACGCACACATACACATACACACATACACATACGCAC | 11.1 log fluorescence intensity |
| GCATACGGCCGACGTCAGCCACATACGCACACATACACATACACACATACACATACGCAC | 11 log fluorescence intensity |
| GCGCACATTTCCCGTAAATGATACACGCACACATACACATACACACATACACATACGCAC | 10.9 log fluorescence intensity |
| GCGCACATTTCACGTAAATCATACACGCACACATACACATACACACATACACATACGCAC | 10.9 log fluorescence intensity |
| GCATACGACTGACGTCAGCCACATACGCACACATACACATACACACATACACATACGCAC | 11 log fluorescence intensity |
| GCGCACATTTCCCGTAACTCATACACGCACACATACACATACACACATACACATACGCAC | 11 log fluorescence intensity |
| GCATACGGCTGACGTCCGCCACATACGCACACATACACATACACACATACACATACGCAC | 10.9 log fluorescence intensity |
| GCATACGGCTGAGGTCAGCCACATACGCACACATACACATACACACATACACATACGCAC | 10.9 log fluorescence intensity |
| CGCGCCCTCTGTGGTTGCGCACATACGCACACATACACATACACACATACACATACGCAC | 11.5 log fluorescence intensity |
| CGCGCAATCTGTGGTTGCGCACATACGCACACATACACATACACACATACACATACGCAC | 11.1 log fluorescence intensity |
| CGCGCACTCTGTGTTTGCGCACATACGCACACATACACATACACACATACACATACGCAC | 11 log fluorescence intensity |
| GCGCACATTTCCCGTGAATCATACACGCACACATACACATACACACATACACATACGCAC | 11 log fluorescence intensity |
| CGCGCACTATGTGGTTGCGCACATACGCACACATACACATACACACATACACATACGCAC | 11.3 log fluorescence intensity |
